Screening results deposited in PubChem by National Center for Advancing Translational Sciences (NCATS).
ATXN viability: viability counter-screen for ATXN expression inhibitors; S2 cells (HEK-293 line with an ATXN2-luciferase reporter) viability, CellTiter-Fluor protease fluorescence, 24 h; Potency, µM (doses to about 56.7 µM), most hits filed as cytotoxic; actives 0.49% (n = 400,000); AID 651635; note: nearly all actives have a fitted effect of over 40% in size
HT1080 IDH1KD tx: HT-1080 IDH1 knockdown cell toxicity (counter line) | HT-1080 IDH1 knockdown viability, ATP luminescence, 48 h | actives 2% (n = 360,000) | Potency, µM (top dose mostly 46.1 µM), actives largely listed as cytotoxic | AID 686971
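HT-1080-IDH1KD cells (IDH1 knocked down), 750/well in RPMI with 5% FBS, treated with compound 48 h at 37 degrees C. Viability by CellTiter-Glo luminescence, normalised to DMSO and no-cell wells; concentration-response curves classed.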
TGFb inhibitor: inhibitors of TGF-b signaling; HepG2 CAGA-GFP TGF-b/SMAD3 reporter, GFP fluorescence, 18 h; TGF-beta stimulated, 500 pg/mL final; actives 1.2% (n = 410,000); Potency, µM (top dose mostly 46.1 µM), most hits filed as inhibitors; note: nearly all actives have a fitted effect of over 65% in size
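Per well, imaged GFP fluorescence of HEPG2 CAGA-GFP cells gives the signal; cells get compound, then TGF-beta (500 pg/mL final), 18 h at 37 degrees C; %Activity versus -TGF-beta and +DMSO controls.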
ATXN2 expr inh: inhibitors of ATXN2 expression; actives 0.72% (n = 360,000); HEK-293 ATXN2-luciferase reporter, luminescence, 24 h; Potency, µM (series often up to 57 µM), most hits filed as inhibitors; AID 1745845; note: nearly all actives have a fitted effect of over 55% in size
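qHTS (up to 57 uM final) was run with 24 h compound exposure of reporter cells at 37 °C. Each well was multiplexed: SteadyGlo luminescence measured ATXN2-luciferase expression after a fluorogenic Gly-Phe-AFC viability readout (25 uM final).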
HepG2 tox: kills HepG2 cells in TGF-b inhibitor counter-screen. HepG2 CAGA-GFP viability, ATP luminescence, 18 h. Potency, µM (doses to about 46.1 µM), actives largely listed as cytotoxic. actives 0.76% (n = 410,000). AID 588856
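HepG2 CAGA-GFP cells (1000/well, DMEM with 1% FBS) received compound, then TGF-beta at 500 pg/mL final, and were incubated 18 hours at 37 degrees C. Viability was read by CellTiter-Glo luminescence. Media-only wells were set as complete cell-killing and DMSO as no toxicity.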
HT1080NT lethal: kills 2HG-producing HT-1080-NT fibrosarcoma cells | HT-1080-NT fibrosarcoma viability, CellTiter-Glo ATP luminescence, 48 h | Potency, µM (highest dose often 46.1 µM), most hits filed as cytotoxic | actives 1.6% (n = 360,000);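 note: NT is the 2HG producing partner of a matched IDH1 knockdown line; nearly all actives have a fitted effect of over 55% in size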
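A 48-hour cytotoxicity screen used HT-1080-NT cells plated 2 hours before compound delivery. ATP-based CellTiter-Glo luminescence measured viability, normalized to DMSO and no-cell controls.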
Hits are given with their value; – = inactive; ? = inconclusive; · = not tested or not shown. The list is not random: actives were taken first. Their share in the collection is about 3.9%. Calls come from the whole dose curve; as a rule, active = well fitted curve in the direction sought with a large enough effect; inconclusive = small, poorly fitted or top-dose-only effect, or another doubt; inactive = no such curve, though single readings can be large; an effect the other way counts as inactive or inconclusive.

SMILES	ATXN viability	HT1080 IDH1KD tx	TGFb inhibitor	ATXN2 expr inh	HepG2 tox	HT1080NT lethal
CCOc1cc(/C=C2/SC(=S)N(Cc3ccccc3)C2=O)ccc1O	?	–	–	·	–	–
CCN1C(=NCc2cccc(Cl)c2)N[C@@H](c2cccc(C(F)(F)F)c2)C(C(=O)OC)=C1C	·	·	14µM	·	–	·
Cc1cccc(Oc2ccc(N)cc2)c1	–	–	–	–	–	–
Cc1nn2c(COc3ccc(NC(=O)c4ccccc4Cl)cc3)nnc2c2ccccc12	–	15µM	–	–	–	?
CCSc1nnc(NC(=O)NC(C)(C(F)(F)F)C(F)(F)F)s1	–	?	?	–	–	?
CC(=O)c1ccc(NC(=O)CSc2cn(CC(=O)N3CCCCCC3)c3ccccc23)cc1	·	·	–	·	–	·
C=CCN=C1S/C(=C/c2cccc([N+](=O)[O-])c2)C(=O)N1CC=C	–	?	?	–	–	?
CCOCCCNC(=O)/C(C#N)=C/c1ccc(-c2ccc(S(=O)(=O)N3CCOCC3)cc2)o1	–	–	–	–	–	–
CCSc1nnc(-c2c[nH]c3ccccc23)o1	?	–	–	–	–	–
Cc1ccc(-c2nc(CCNC(=O)C(=O)Nc3ccc(C)c(Cl)c3)cs2)cc1	·	·	–	·	–	·
CCc1nc2ccc(C(=O)Nc3ccc(C(=O)N(C)C)cc3)cn2c1N(C)CCCc1ccccc1	28µM	–	–	?	–	–
Cc1nn(-c2nc(-c3ccc(F)cc3)cc(C(F)(F)F)n2)c(C)c1Cl	–	·	–	–	–	·
COc1cccc2c1C(=O)c1c(O)c3c(c(O)c1C2=O)CC(O)(C(C)=O)CC3OC1CC(O)C(O)C(C)O1 (stereo unspecified)	19µM	23µM	–	?	–	?
CC(=O)OCC1=C(C(=O)O)N2C(=O)C(NC(=O)c3ccc(F)cc3)C2SC1 (stereo unspecified)	14µM	–	–	·	–	–
O=C(Cc1ccccc1)NCC1COc2ccccc2O1 (stereo unspecified)	–	–	–	–	–	–
COC(=O)CN1C(=O)CSc2ccc(S(=O)(=O)Nc3cccc(C)c3)cc21	·	·	–	·	–	·
CC(=O)OCC1=C(C(=O)O)N2C(=O)C(NC(=O)Cc3ccccc3)C2SC1 (stereo unspecified)	·	·	–	·	–	·
Cc1ccccc1-n1c2nc(=O)n(C)c(=O)c-2cc2ccccc21	·	–	–	–	–	–
CC[n+]1c(/C=C/c2c[nH]c3ccccc23)ccc2cc(C)ccc21	?	18µM	–	?	–	29µM
CCOc1ccccc1N1CCN(C(=O)c2ccccc2)CC1	–	–	–	–	–	–
CN1CCN(c2ccc([N+](=O)[O-])cc2C(=O)c2ccccc2)CC1	?	–	–	–	–	–
COC1=CC(=O)C=C(OC)C1=O	?	?	?	5.62µM	–	18.4µM
Cc1ccc(/C=C2/NC(=O)N(c3ccccc3)C2=O)o1	–	–	–	–	–	–
CCN(CC)c1ccc(N=Cc2ccc([N+](=O)[O-])o2)cc1	–	?	–	–	–	18µM
CCCc1nc2ccc(C)cn2c1Cc1ccccc1C(F)(F)F	?	32.6µM	?	?	–	25.9µM
SMILES	ATXN viability	HT1080 IDH1KD tx	TGFb inhibitor	ATXN2 expr inh	HepG2 tox	HT1080NT lethal
O=C1[C@@H](Oc2ccccc2)[C@@H](c2ccccc2)N1c1cccnc1	?	–	–	–	–	–
CCc1cccc(CC)c1NC(=O)/C(C#N)=C/c1ccccc1C(F)(F)F	·	?	12.6µM	?	–	23.1µM
O=C(Nc1ccc(Oc2cccnc2)cc1)C1CCN(Cc2ccc(F)cc2)CC1	–	–	?	–	–	–
COCCCNC(=O)C1CCN(C(=O)c2ccc(-n3ccc4ccccc43)s2)CC1	·	·	–	·	–	·
CCN(CC)C(=O)C1=C(C)N(Cc2ccc(C(C)(C)C)cc2)C(=O)C(CC(=O)NCc2ccco2)C1 (stereo unspecified)	–	–	–	?	–	–
O=C1COCCN1	·	·	–	·	–	·
CCn1nc(-c2ccccc2C)nc2c(=O)n(C)c(=O)nc1-2	·	·	0.89µM	·	0.63µM	·
Cc1ccc(C(=O)c2cc([N+](=O)[O-])ccc2N2CCN(C)CC2)cc1	–	7.3µM	–	?	–	10µM
CN(CCC(=O)Nc1ccc(Cl)cc1)Cc1ccccc1	–	15µM	–	–	–	21µM
Cc1cc(C)c2c(n1)NCCC2	·	·	?	·	–	·
Cc1ccc(-c2noc(-c3c(C)noc3C)n2)cc1	–	–	–	·	0.89µM	–
CCc1cc2c(=O)c(-c3cnn(-c4ccccc4)c3)c(C)oc2cc1OCC(=O)Nc1ccc(F)c(F)c1	–	–	–	–	–	–
CC(=O)Nc1sc2c(c1-c1nc3ccccc3s1)CNC2	·	·	·	22µM	·	·
Cc1ccc2nc(-c3ccccc3)cn2c1	–	12µM	–	5µM	–	12µM
CCOc1cc(Br)cc(/C=C2\SC(=Nc3ccccc3)NC2=O)c1O	?	–	10µM	·	–	–
CNC(=O)c1ccc(C)c(-n2c(C)cc(OCc3ccc(F)cc3F)c(Br)c2=O)c1	·	·	·	–	·	·
O=C1N/C(=C/c2ccc(N3CCOCC3)o2)C(=O)N1c1cccc(Cl)c1	–	?	10µM	–	–	?
COc1ccc(CN(C)C(=O)c2cc(-c3ccccc3)nc3ccc(C)cc23)c(OC)c1OC	?	–	–	?	–	–
COC(=O)[C@@H]1[C@@H](C#N)C2(c3ccccc3-c3ccccc32)N(c2ccc(Cl)cc2)N1C#N	28.2µM	23.1µM	?	10µM	–	23.1µM
NS(=O)(=O)c1ccc(Oc2ccc(S(N)(=O)=O)cc2)cc1	–	–	–	–	–	–
OC1(c2ccccc2)CC(c2ccccc2)c2ccccc2O1 (stereo unspecified)	–	?	?	?	22.4µM	?
COc1ccc(-c2nc3c(c(=O)[nH]c(=O)n3Cc3ccccc3)n2CCO)cc1	–	–	–	–	–	?
COc1ccc(-c2csc(-c3nc(-c4ccc(Br)s4)cs3)n2)cc1F	–	·	–	–	–	·
